Test results: PubChem BioAssay AID504332 (National Center for Advancing Translational Sciences (NCATS), 2011)
Hit rate of the full screen: of about 350,000 compounds, about 31,000 (8.9%) were called active. A call without a number means that no potency is given here. About 15% were inconclusive and are not listed. Many of the other results were omitted from the sample, so actives are more common in it than they were. Values without a mark were called inactive. Calls come from the whole dose curve; as a rule, active = well fitted inhibition curve with a large enough effect; inconclusive = small, poorly fitted or top-dose-only effect; inactive = no such curve, though single readings can be large or run the other way.

Each compound was assayed against Histone-lysine N-methyltransferase EHMT2 (Homo sapiens) (UniProt Q96KQ7) (assay: qHTS Assay for Inhibitors of Histone Lysine Methyltransferase G9a). Details: G9a H3K9 monomethylation, AlphaScreen, 2 h; series mostly up to 59 µM.
Histone-lysine N-methyltransferase EHMT2 (Homo sapiens), sequence (Q96KQ7 913-1193 limits assumed): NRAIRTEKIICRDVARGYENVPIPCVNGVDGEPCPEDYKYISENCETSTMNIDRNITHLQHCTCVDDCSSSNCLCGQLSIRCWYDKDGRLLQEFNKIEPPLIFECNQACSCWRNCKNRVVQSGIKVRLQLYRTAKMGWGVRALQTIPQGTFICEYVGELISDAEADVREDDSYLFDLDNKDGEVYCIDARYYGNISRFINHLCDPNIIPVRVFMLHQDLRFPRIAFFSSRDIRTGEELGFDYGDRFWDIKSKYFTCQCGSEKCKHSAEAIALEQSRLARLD
Procedure, shortened: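 Step 1: enzyme (final 20 nM) with compound, 15 min RT. Step 2: substrate peptide 500 nM and SAM 20 uM, 2 h RT. Step 3: anti-H3K9me1 antibody and AlphaScreen beads, 10 min, then plate read.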
Note: nearly all actives have a fitted effect of over 75% in size.
Potency is the fitted concentration of half-maximal effect.

| Structure (SMILES) | Potency | activity, negative = inhibition |
| --- | --- | --- |
| CCCN(C(=O)c1nc2nccc(C)n2n1)c1c(N)n(Cc2ccccc2)c(=O)[nH]c1=O | – | 3.83% [at 12.7 µM] |
| O=C(N[C@@H](Cc1ccccc1)C(=O)OCc1ccccc1)c1nc[nH]c1C(=O)N[C@@H](Cc1ccccc1)C(=O)OCc1ccccc1 | inactive | – |
| COc1ccc2nc(Nc3nc(-c4cc5ccccc5oc4=O)cs3)sc2c1 | inactive | – |
| CC1=CC(C)(C)Nc2ccc(OC(=O)C(Cc3ccccc3)N3C(=O)C4CCCCC4C3=O)cc21 (stereo not given) | 50.1 µM (active) | – |
| CCn1cc(C(=O)N2CCN(c3cc(Cl)ccc3C)CC2)c(=O)c2cc(S(=O)(=O)N3CCCC3)ccc21 | inactive | – |
| COc1ccc(NC(=O)CCCN2C(=O)C(c3ccccc3)Oc3cccnc32)cc1 (stereo not given) | inactive | – |
| O=C(O)c1ccccc1C(=O)NC1=NN(c2ccccc2)CC1 | 39.8 µM (active) | – |
| Cc1oc2ccc(O)c(CN3CCCCC3)c2c1C(=O)Nc1cccc(C(F)(F)F)c1 | inactive | – |
| COc1cc(-c2noc(-c3ccc(N4CCCC4)c([N+](=O)[O-])c3)n2)cc(OC)c1OC | inactive | – |
| CNC(=S)N1CCN(c2ccccn2)CC1 | inactive | – |
| Cc1nc2cc(NC(=O)Nc3cccc(F)c3)ccc2n1C | – | 23.6% [at 12.7 µM] |
| Cc1ccc2nc(-c3cccnc3)c(NC3CCCC3)n2c1 | inactive | – |
| CCN1CCc2nc3sc(C(=O)Nc4ccccc4OC(F)(F)F)c(N)c3cc2C1 | 14.1 µM (active) | – |
| CC(=O)OCCN(CCCn1c(-c2ccncc2)nc2ccccc21)c1nc(-c2ccc(C)cc2)cs1 | 56.2 µM (active) | – |
| COc1ccc(Cn2ccn(Cc3cccc(OC)c3)c(=O)c2=O)cc1 | inactive | – |
| COc1ccc(NC(=O)COCc2cc(-c3ccco3)on2)cc1 | inactive | – |
| CC(=O)O[C@H]1CC[C@@]2(C)[C@@H](CC[C@@H]3[C@@H]2CC[C@]2(C)[C@@H](C(C)(C)O)C[C@@H]32)C1 | – | -7.36% [at 2.33 µM] |
| COc1ccc(OCC(=O)N2CCN(C(=O)c3cccs3)CC2)cc1 | inactive | – |
| O=C(CCC1CCCC1)N=C1SC2CS(=O)(=O)CC2N1Cc1ccccc1 (stereo not given) | – | 4.22% [at 102 µM] |
| O=C(Cc1cccs1)Nc1cccc(-c2nc3ccccc3[nH]2)c1 | inactive | – |
| Cc1ccc(NC(=O)CCCNC(=O)c2ccc(Cl)cc2)cc1S(=O)(=O)N1CCOCC1 | inactive | – |
| CCS(=O)(=O)Nc1ccc(C2=NN(C(C)=O)C(c3cccs3)C2)cc1 (stereo not given) | – | 7.26% [at 102 µM] |
| O=C(/C=C/c1ccc(Cl)cc1Cl)c1cccnc1 | 8.91 µM (active) | – |
| CC1CCC2(CC1)N=C(c1ccccc1)C(=O)N2CC(=O)Nc1ccc(F)c(Cl)c1 (stereo not given) | inactive | – |
| O=C(Cc1ccc(S(=O)(=O)N2CCOCC2)s1)NCCOc1ccccc1F | – | -25.9% [at 12.7 µM] |
